# Bioassay records: PubChem BioAssay, National Center for Advancing Translational Sciences (NCATS)
# Marburg entry inh: inhibitors of Marburg virus binding or cell entry; Marburg virus pseudotyped entry inhibition, cell reporter; Potency, µM (doses to about 37.8 µM), for inactives: top-dose activity change, negative = inhibition, hits mostly inhibitors; 1.8% of 300,000 active; AID 540276; calls by dose curve; tested in HEK293 cells; note: potency is the fitted concentration of half-maximal effect
# Lassa entry inh: blocks Lassa virus binding to or entry into cells | Lassa virus pseudotype entry inhibition, cell reporter | Potency, µM (titrated, usually from 37.9 µM), for the others: top-dose activity change, negative = inhibition, actives largely listed as inhibitors | 1.2% of 300,000 active | AID 540256; calls by dose curve; tested in HEK293 cells; note: potency is the fitted concentration of half-maximal effect; nearly all actives have a fitted effect of over 50% in size
# VACV Venus inh: inhibitors of vaccinia virus (Venus reporter); Potency, µM (doses to about 36.5 µM), inactives show at the top dose activity change, negative = inhibition, usual class: inhibitors; AID 720580; 0.46% of 330,000 active; Vaccinia virus Venus reporter expression, fluorescence; calls by dose curve; tested in A549 cells; note: potency is the fitted concentration of half-maximal effect; nearly all actives have a fitted effect of over 30% in size
# HCV inhibitor: inhibitors of hepatitis C virus infection | AID 651820 | Potency, µM (series often up to 41.8 µM), inactives show top-dose activity change, negative = inhibition, most hits filed as inhibitors | Huh7.5.1 HCVcc-Cre infection, luciferase reporter, 44 h | 3.4% of 340,000 active; active = well fitted inhibition curve with a large enough effect; inconclusive = small, poorly fitted or top-dose-only effect, or another doubt; inactive = no such curve, though single readings can be large or run the other way; note: potency is the fitted concentration of half-maximal effect
#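 Infectious HCV cell culture screen: compound-treated cells (1,000/well, pre-plated 4 h) are infected with HCVcc-Cre at roughly 0.5 moi and grown 44 h. Infection is quantified by luciferase signal after 15 min substrate incubation at room temperature.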
# HCMV inh: blocks human cytomegalovirus replication | HFF cells, HCMV-luciferase reporter, 72 h; active compounds read low | activity change, negative = inhibition, % at 57.5 µM | 4.5% of 410,000 active; in the data active = activity change below about -60%; inconclusive = no clear call, values can overlap the other calls; inactive = above about -39%
#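 Screen run at 2 compound doses on HFFs infected with reporter HCMV, MOI 1 PFU/cell. Luciferase activity from cell lysates at 72 h post infection gave inhibition relative to buffer-only and Salinomycin wells.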
# Vaccinia mCherry: vaccinia inhibition (mCherry reporter). 0.63% of 310,000 active. Potency, µM (series often up to 36.5 µM), inactives show at the highest dose activity change, negative = inhibition, usual class: inhibitors. Vaccinia virus mCherry reporter infection, fluorescence; calls by dose curve; tested in A549 cells; note: potency is the fitted concentration of half-maximal effect; nearly all actives have a fitted effect of over 35% in size
# Starred values were filed as active, the others as inactive; i = inactive; u = inconclusive; x = no result given; ! = repeats disagree; [ ] = another dose, or the depositor's remark. This is a sample that favours compounds with a hit; in the whole collection about 7.8% have one here. % is set by controls: 0 for no effect and ±100 for the full control effect.
SMILES,Marburg entry inh,Lassa entry inh,VACV Venus inh,HCV inhibitor,HCMV inh,Vaccinia mCherry
COc1ccc(NC(=O)CSc2nc3c(sc4ccccc43)c(=O)n2CCCN2CCCC2)cc1,x,x,x,2.51µM*,x,x
COc1ccc(Nc2nc3c(S(=O)(=O)c4ccccc4)nnn3c3ccc(Cl)cc23)c(OC)c1,15.8%[46.1 µM],x,-9.7%,x,1.1,-14.4%
Cc1cccc(C)c1Nc1nnc(SCc2cn3cccc(C)c3n2)s1,1.4%,x,x,-11.5%,-69.8*,x
COc1ccc(CCN2C(=O)/C(=C\c3ccco3)SC2=S)cc1OC,-2.8%,2.0%,2.4%,-18.4%,-95.6*,i
Cc1ccc(NC(=S)N2CCN(c3ccccn3)CC2)c(C)c1,x,x,x,2.0%,-30.5,x
CCSc1nc2n(n1)C(c1ccc(CC)cc1)C(C(=O)Nc1ccccc1OC)=C(C)N2 (configuration not stated),x,14.0%[46.1 µM],-24.0%,x,-1.3,-26.0%
CCOc1ccc(OCC)c(S(=O)(=O)N2CCN(c3cccc(C)c3C)CC2)c1,u,u,-10.1%,x,-6.4,-12.4%
CCOc1ccc(-n2nc3c(SCCN4CCCC4)nnc(C)c3c2C)cc1,u,6.9%,-16.7%,10µM*,u,-28.2%
COC(=O)C(Cc1c[nH]c2ccccc12)NC(=O)COc1ccc(Cl)cc1Cl (configuration not stated),x,-17.6%[46.1 µM],-5.9%[7.34 µM],x,140.4,-13.5%[7.34 µM]
Cc1cc(N/N=C/c2ccc(O)c(C)c2O)nc(-c2ccccc2O)n1,u,u,12.6µM*,u,-102.7*,10µM*
CCc1cc2c(cc3c(=O)n(CC(=O)NC4CCCCC4)ncn32)s1,3.9%[46.1 µM],x,-12.3%,x,-19.8,-15.9%
CCC(C)(C)n1nnnc1CN(Cc1ccc(Cl)cc1)Cc1ccco1,u,-8.9%,-4.1%,u,-63.6*,-26.0%
Cc1cc(C)c(NC(=O)Cn2nc3c(cc2=O)CCCC3)c(C)c1,x,-4.9%[46.1 µM],0.7%,x,13.2,-11.1%
COc1ccc(F)cc1S(=O)(=O)NCCc1sc2nc(-c3ccc(F)cc3)nn2c1C,x,-23.3%[46.1 µM],-27.2%,x,u,-24.7%
COC1=C(CC=C(C)C)C2=C(CCC(=O)O2)CC1,4.5%,x,x,x,x,x
CCOC(=O)Cn1cnc2c(nnn2-c2ccc(OC)cc2)c1=O,6.6%,17.4%,x,21.8%,-12.4,x
Cc1cc(/C=N/n2cnnc2)c(C)n1-c1ccc(OCc2ccc(Cl)cc2)cc1,u,u,-22.6%,7.94µM*,-91.5*,u
CCCCn1nc2cc(C(=O)NCc3ccc(C(F)(F)F)cc3C(F)(F)F)ccc2c1OCC,-7.1%,x,u,u,-25.7,-0.3%
Cc1sc2ccccc2[n+]1CCCC[n+]1c(C)sc2ccccc21,x,x,u,x,x,2.82µM*
O=C(CSCc1ccc(F)cc1)N1CCc2c([nH]c3ccccc23)C1c1ccc(F)cc1 (configuration not stated),x,u,-24.4%,x,23.2,-25.3%
FC(F)(F)c1cnc(NNC(=S)Nc2cccnc2)c(Cl)c1,x,x,u,u,u,10µM*
COc1cccc(C(C)(O)c2nc(-c3ccc(Cl)cc3)cs2)c1 (configuration not stated),x,x,-15.4%,x,11.4,i
CCCCCn1c(=O)[nH]c2cc(C(=O)NCCN3CCC(C)CC3)ccc2c1=O,0.4%[46.1 µM],u,-4.5%,u,x,-10.0%
Cc1cnc(Nc2nc3ccccc3o2)nc1C(=O)Nc1cccc(C(F)(F)F)c1,-21.5%,0.4%,x,6.31µM*,-73.7*,x
O=C(NCc1ccc(Cl)cc1)C1CCCN(c2ncnc3onc(-c4ccc(F)cc4)c23)C1 (configuration not stated),x,-14.7%[46.1 µM],-14.8%,x,7.9,-13.6%
SMILES,Marburg entry inh,Lassa entry inh,VACV Venus inh,HCV inhibitor,HCMV inh,Vaccinia mCherry
Cc1c(Cl)cccc1NC(=S)NCCc1ccc(S(N)(=O)=O)cc1,u,-12.2%[46.1 µM],-18.9%,9.4%,-79.5*,i
Cc1ccc(C(C)NC(=S)NC2CCCCC2)cc1C (configuration not stated),x,x,x,x,-75.2*,x
Cc1ccc(NC(=O)CN(C)C(=O)c2cccnc2Nc2cccc(C(F)(F)F)c2)cc1,x,x,x,u,-60.1*,x
COc1ccc(NC(=O)c2ccc(NCCCN3CCOCC3)c([N+](=O)[O-])c2)cc1,-17.3%,7.1%,-27.3%,12.6µM*,-0.6,-3.5%
Cc1ccccc1Nc1c(-c2cccnc2)nc2cccc(C)n12,-33.0%[46.1 µM],-2.3%[46.1 µM],-28.1%,u,-61.6*!,-24.9%
COc1ccc(-c2nc3cc(NC(=O)COc4ccccc4C)ccc3o2)cc1,u,u,-6.8%,x,41.6,0.9%
Cc1ccc(O)c(CNc2cccc3cccnc23)c1,-9.8%,-0.5%,-16.4%,u,-40.0,-7.1%
CC1CCN(CCCNC(=O)c2ccc3c(=O)n(CCc4ccccc4)c(=O)[nH]c3c2)CC1,u,7.7%,x,8.91µM*,61.9,x
Oc1ccc2c3c1O[C@H]1c4oc5ccccc5c4C[C@@]4(O)C(C2)N(CC2CC2)CCC314 (some centres not stated),10.3µM*,x,x,x,x,x
Cc1ccc(C(=O)Nc2ccc(C)c(S(=O)(=O)Nc3ccccc3Cl)c2)s1,-28.7%,5.17µM*,-26.1%,10µM*,u,-24.4%
CCOc1ccccc1CNC(=O)C(C)n1nc(C)c2c(C)n(-c3ccccc3)nc2c1=O (configuration not stated),u,-23.1%[46.1 µM],-12.9%,6.31µM*,u,-8.9%
NC(=O)c1sc2nc(-c3cccnc3)ccc2c1N,u,18.3%[46.1 µM],-21.8%,13.5%,36.3,u
Cc1noc2ncnc(N3CCN(c4ccc(F)cc4)CC3)c12,-20.5%,-2.9%,x,-23.1%,-67.6*,x
Cc1ccc(-c2cc(C(F)F)nc(NCC3CCCO3)n2)cc1 (configuration not stated),-0.1%[46.1 µM],-9.2%,u,3.98µM*,34.6,-24.8%
Clc1ccc(C2=NNC(=NCc3ccccc3)SC2)cc1,u,19.5%,-15.0%,-26.3%,-78.8*,u
COC(=O)C1CCN(c2nc3ccccc3nc2[C@@H](C#N)C(=O)NCCc2ccccc2)CC1,-0.3%,x,x,x,x,x
COc1ccc(NC(=O)Cn2c(=O)n(-c3cccc(C)c3)c(=O)c3c2c2cc(C)ccc2n3C)cc1OC,12.3%[46.1 µM],-1.6%[46.1 µM],-6.0%,x,10.5,-26.3%
CCOc1ccc(-c2csc(NC(=O)c3ccc(S(=O)(=O)N4CCc5ccccc5C4)cc3)n2)cc1,-3.2%,5.8%,x,-20.8%,-8.4,x
COc1cc2c(cc1OC)C1C/C(=N\O)C(CC(C)C)CN1CC2 (configuration not stated),-23.3%,-9.9%,-13.9%,-29.8%,-3.0,x
COc1ccc(/C=N/NC(=O)C(=O)/C=C2\NC3(CCCC3)Cc3ccccc32)cc1,u,-22.9%,u,10µM*,-10.9,u
Cc1ccc2c(=O)cc(C(=O)Nc3sc4c(c3C(=O)NCc3ccco3)CCCC4)oc2c1C,-14.2%[46.1 µM],-9.4%[46.1 µM],4.4%,x,5.7,3.1%
CCOC(=O)c1sc2nc(-c3cccnc3)ccc2c1N,u,6.31µM*,u,-4.0%,-4.5,u
